Experimental data published in publication PMC5540273 (PLoS ONE, 2017).

What was measured:
Conditions in all cases: concentration: 1 μM, replicates: in singlicate; n = 1
[1] = system: PRKCQ
[2] = system: PRKD1
[3] = system: PRKD2
[4] = system: PRKD3
[5] = system: PRKG1
[6] = system: PRKG2
[7] = system: T1, PRKR
T1 construct: gene EIF2AK2

[8] = system: PRKX
[9] = system: PRP4
[10] = system: T2, PYK2
T2 construct: gene PTK2B

[11] = system: QSK
[12] = system: RAF1
[13] = system: RET
[14] = system: RIOK1
[15] = system: RIOK2
[16] = system: RIOK3
[17] = system: RIPK1
[18] = system: RIPK2
[19] = system: RIPK4
[20] = system: RIPK5
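Note: KINOMEscan kinase panel screen.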

| SMILES | %Inh [1] | %Inh [2] | %Inh [3] | %Inh [4] | %Inh [5] | %Inh [6] | %Inh [7] | %Inh [8] | %Inh [9] | %Inh [10] | %Inh [11] | %Inh [12] | %Inh [13] | %Inh [14] | %Inh [15] | %Inh [16] | %Inh [17] | %Inh [18] | %Inh [19] | %Inh [20] |
| --- | --- | --- | --- | --- | --- | --- | --- | --- | --- | --- | --- | --- | --- | --- | --- | --- | --- | --- | --- | --- |
| Cn1cncc1-c1ccc2ncnc(Nc3ccc(OCc4ccccc4)cc3)c2c1 [GW320571] | 16% | 26% | 5% | 15% | 26% | 0% | 0% | 4% | 0% | 34% | 16% | 13% | 0% | 32% | 26% | 15% | 18% | 93.1% | 0% | 0% |
| Fc1cc(Cl)ccc1Nc1ccnc2cc(-c3ccc(CN4CCCCC4)o3)ccc12 [GW560116] | 0% | 0% | 0% | 0% | 0% | 0% | 0% | 0% | 21% | 0% | 29% | 8% | 22% | 12% | 0% | 0% | 8% | 61% | 0% | 0% |
| CS(=O)(=O)c1ccc(-c2nc3n(c2-c2ccncc2)CCC3)cc1 [SKF-105942] | 0% | 3% | 0% | 0% | 0% | 5% | 0% | 2% | 11% | 0% | 0% | 16% | 0% | 0% | 0% | 0% | 0% | 0% | 100% | 2% |
| CN(C)CCN(C)C(=O)c1cc(-c2ccncc2)c(-c2ccc(Cl)c(O)c2)o1.Cl.Cl [SB-710397] | 3% | 0% | 57% | 12% | 0% | 0% | 0% | 0% | 60% | 12% | 0% | 87% | 24% | 37% | 0% | 0% | 0% | 59% | 14% | 0% |
| NC(=O)c1nnc2ccccc2c1N | 3% | 0% | 53% | 0% | 0% | 14% | 0% | 1% | 0% | 12% | 22% | 19% | 8% | 64% | 44% | 57% | 0% | 0% | 45% | 0% |
| Cc1ccc(C(=O)Nc2ccc(Nc3ccnc4cc(-c5ccccn5)ccc34)cc2O)cc1.Cl [GW440146] | 6% | 17% | 0% | 18% | 0% | 0% | 0% | 9% | 12% | 1% | 0% | 8% | 26% | 14% | 3% | 81% | 0% | 52% | 3% | 0% |
| COc1cccc(NC(=O)NC2CCN(c3ccnc(Nc4ccc(F)cc4)n3)C2)c1 (centres unmarked) [GSK1379721] | 3% | 0% | 0% | 19% | 0% | 0% | 1% | 21% | 47% | 0% | 3% | 3% | 0% | 16% | 0% | 13% | 29% | 2% | 17% | 18% |
